Out of some 5,500 compounds screened, about 2,000 (36%) were called active. About 18% were inconclusive and are not listed. Cut-off read from the data, not from the text of the source: active = normalized growth mostly below about 0.91 (no sharp cut-off); inconclusive = no clear call, values can overlap the other calls; inactive = mostly above about 0.92. The list shows a part of the results.
Assay: chemical genetic growth profiling, strain panel (AID 1159580);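 note: tested at 20 µM; growth read once vehicle control cultures reached saturation at 30 °C; 1 = growth at the plate median or of vehicle wells; lower values mean less growth of the strain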
Details: growth OD

Measured: normalized growth

COc1ccc2c(=O)ccoc2c1
inactive: S. cerevisiae deletion strains, locus YJR043C, strain POL32, stronger effect = lower value 1.01 | S. cerevisiae deletion strains, locus YJR075W, strain HOC1, stronger effect = lower value 1.04 | S. cerevisiae deletion strains, locus YKL009W, strain mrt4, stronger effect = lower value 0.99 | S. cerevisiae deletion strains, locus YKL068W, stronger effect = lower value 1.03 | S. cerevisiae deletion strains, locus YKL085W, strain MDH1 (second series), stronger effect = lower value 1.03 | S. cerevisiae deletion strains, locus YKL085W, strain MDH1, stronger effect = lower value 1.03 | S. cerevisiae deletion strains, locus YKL160W, strain elf1, stronger effect = lower value 1.02 | S. cerevisiae deletion strains, locus YKL190W, strain CNB1, stronger effect = lower value 1.02 | S. cerevisiae deletion strains, locus YKR001C, strain vps1, stronger effect = lower value 0.947 | S. cerevisiae deletion strains, locus YKR026C, strain gcn3, stronger effect = lower value 1.03 | S. cerevisiae deletion strains, locus YKR091W, strain srl3, stronger effect = lower value 1.02 | S. cerevisiae deletion strains, locus YLL001W, strain dnm1, stronger effect = lower value 1.02 | S. cerevisiae deletion strains, locus YLL026W, stronger effect = lower value 1.02 | S. cerevisiae deletion strains, locus YLL041C, strain sdh2, stronger effect = lower value 0.972 | S. cerevisiae deletion strains, locus YLR027C, strain aat2, stronger effect = lower value 1.02 | S. cerevisiae deletion strains, locus YLR039C, strain RIC1, stronger effect = lower value 1.01 | S. cerevisiae deletion strains, locus YLR058C, strain SHM2, stronger effect = lower value 1.02 | S. cerevisiae deletion strains, locus YLR102C, strain apc9, stronger effect = lower value 1.01 | S. cerevisiae deletion strains, locus YLR221C, strain rsa3, stronger effect = lower value 1.03 | S. cerevisiae deletion strains, locus YLR258W, strain gsy2, stronger effect = lower value 1.02 | S. cerevisiae deletion strains, locus YLR262C, strain YPT6 (second series), stronger effect = lower value 1.04 | S. cerevisiae deletion strains, locus YLR262C, strain YPT6, stronger effect = lower value 1.06 | S. cerevisiae deletion strains, locus YLR268W, strain sec22, stronger effect = lower value 0.987 | S. cerevisiae deletion strains, locus YLR320W, strain mms22, stronger effect = lower value 1.03 | S. cerevisiae deletion strains, locus YLR330W, strain CHS5, stronger effect = lower value 1.02 | S. cerevisiae deletion strains, locus YLR342W, strain FKS1 (second series), stronger effect = lower value 1.03 | S. cerevisiae deletion strains, locus YLR342W, strain FKS1, stronger effect = lower value 1.02 | S. cerevisiae deletion strains, locus YLR357W, strain rsc2, stronger effect = lower value 1.02 | S. cerevisiae deletion strains, locus YLR370C, strain arc18, stronger effect = lower value 1.02 | S. cerevisiae deletion strains, locus YLR371W, strain rom2, stronger effect = lower value 1.02 | S. cerevisiae deletion strains, locus YLR384C, strain iki3, stronger effect = lower value 1.02 | S. cerevisiae deletion strains, locus YLR418C, strain cdc73, stronger effect = lower value 0.979 | S. cerevisiae deletion strains, locus YML016C, strain PPZ1, stronger effect = lower value 1.01 | S. cerevisiae deletion strains, locus YML032C, strain rad52, stronger effect = lower value 0.993 | S. cerevisiae deletion strains, locus YML120C, strain ndi1, stronger effect = lower value 1.03 | S. cerevisiae deletion strains, locus YML124C, strain tub3, stronger effect = lower value 1.01 | S. cerevisiae deletion strains, locus YMR058W, strain fet3, stronger effect = lower value 1.02 | S. cerevisiae deletion strains, locus YMR078C, strain ctf18, stronger effect = lower value 1.01 | S. cerevisiae deletion strains, locus YMR125W, strain sto1, stronger effect = lower value 1.03 | S. cerevisiae deletion strains, locus YMR129W, stronger effect = lower value 1.02 | S. cerevisiae deletion strains, locus YMR205C, strain PFK2, stronger effect = lower value 1.03 | S. cerevisiae deletion strains, locus YMR223W, strain ubp8, stronger effect = lower value 0.986 | S. cerevisiae deletion strains, locus YMR231W, strain pep5, stronger effect = lower value 1.02 | S. cerevisiae deletion strains, locus YMR263W, strain SAP30, stronger effect = lower value 1.02 | S. cerevisiae deletion strains, locus YMR307W, strain GAS1, stronger effect = lower value 1.02 | S. cerevisiae deletion strains, locus YNL067W, strain RPL9B, stronger effect = lower value 1.01 | S. cerevisiae deletion strains, locus YNL071W, strain lat1, stronger effect = lower value 1.05 | S. cerevisiae deletion strains, locus YNL128W, strain TEP1, stronger effect = lower value 1.03 | S. cerevisiae deletion strains, locus YNL153C, strain GIM3, stronger effect = lower value 1.01 | S. cerevisiae deletion strains, locus YNL209W, strain ssb2, stronger effect = lower value 1.02 | S. cerevisiae deletion strains, locus YNL233W, strain BNI4, stronger effect = lower value 1.01 | S. cerevisiae deletion strains, locus YNL248C, strain rpa49, stronger effect = lower value 1.03 | S. cerevisiae deletion strains, locus YNL250W, strain rad50, stronger effect = lower value 1.05 | S. cerevisiae deletion strains, locus YNL271C, strain bni1, stronger effect = lower value 1 | S. cerevisiae deletion strains, locus YNL298W, strain CLA4, stronger effect = lower value 0.977 | S. cerevisiae deletion strains, locus YNL307C, strain MCK1, stronger effect = lower value 0.984 | S. cerevisiae deletion strains, locus YNL322C, strain KRE1 (second series), stronger effect = lower value 1.03 | S. cerevisiae deletion strains, locus YNL322C, strain KRE1, stronger effect = lower value 1.02 | S. cerevisiae deletion strains, locus YNR049C, strain mso1, stronger effect = lower value 1.02 | S. cerevisiae deletion strains, locus YNR052C, strain pop2, stronger effect = lower value 1 | S. cerevisiae deletion strains, locus YOL006C, strain TOP1, stronger effect = lower value 0.962 | S. cerevisiae deletion strains, locus YOL012C, strain htz1 0.848 | S. cerevisiae deletion strains, locus YOL147C, strain pex11, stronger effect = lower value 1.01 | S. cerevisiae deletion strains, locus YOR001W, strain rrp6, stronger effect = lower value 1.03 | S. cerevisiae deletion strains, locus YOR061W, strain CKA2, stronger effect = lower value 1.02 | S. cerevisiae deletion strains, locus YOR069W, strain VPS5, stronger effect = lower value 1.01 | S. cerevisiae deletion strains, locus YOR070C, strain gyp1, stronger effect = lower value 1.02 | S. cerevisiae deletion strains, locus YOR080W, strain dia2, stronger effect = lower value 1.01 | S. cerevisiae deletion strains, locus YOR083W, strain WHI5, stronger effect = lower value 1.02 | S. cerevisiae deletion strains, locus YOR106W, strain vam3, stronger effect = lower value 1.03 | S. cerevisiae deletion strains, locus YOR136W, strain idh2, stronger effect = lower value 1.01 | S. cerevisiae deletion strains, locus YOR144C, strain elg1, stronger effect = lower value 1 | S. cerevisiae deletion strains, locus YOR184W, strain ser1, stronger effect = lower value 0.988 | S. cerevisiae deletion strains, locus YOR265W, strain rbl2, stronger effect = lower value 1.01 | S. cerevisiae deletion strains, locus YOR270C, strain vph1, stronger effect = lower value 1.03 | S. cerevisiae deletion strains, locus YOR290C, strain snf2, stronger effect = lower value 1.04 | S. cerevisiae deletion strains, locus YOR316C, strain cot1, stronger effect = lower value 1.01 | S. cerevisiae deletion strains, locus YPL051W, strain arl3, stronger effect = lower value 1.02 | S. cerevisiae deletion strains, locus YPL055C, strain LGE1, stronger effect = lower value 1.04 | S. cerevisiae deletion strains, locus YPL078C, strain atp4, stronger effect = lower value 1.02 | S. cerevisiae deletion strains, locus YPL106C, strain sse1, stronger effect = lower value 1.01 | S. cerevisiae deletion strains, locus YPL240C, strain hsp82, stronger effect = lower value 1.03 | S. cerevisiae deletion strains, locus YPL241C, strain CIN2, stronger effect = lower value 1.02 | S. cerevisiae deletion strains, locus YPR119W, strain clb2, stronger effect = lower value 1.01 | S. cerevisiae deletion strains, locus YPR141C, strain kar3, stronger effect = lower value 1.01 | S. cerevisiae deletion strains, locus YPR163C, strain tif3, stronger effect = lower value 1.01 | S. cerevisiae deletion strains, locus YPR167C, strain met16, stronger effect = lower value 1.02 | S. cerevisiae deletion strains, strain wtn01, stronger effect = lower value 0.997 | S. cerevisiae strains, strain wild type, stronger effect = lower value 1.02

Source: PubChem BioAssay AID1159580 (chemical genetic matrix, 2015)
